Experimental data: PubChem BioAssay (NCATS)
“And” between values parts separate entries of the source, which are not always exact repeats. Identical values can stand only once. Inconclusive results are not listed. Unmarked numbers belong to inactive results. The source made the active and inactive calls. The call rests on the fitted dose curve; in most records, active means well fitted inhibition curve with a large enough effect; inconclusive means small, poorly fitted or top-dose-only effect; inactive means flat fitted curve, though single readings scatter. Peptide text beside a SMILES is read from it.

What follows are molecules tested on HaCat (assay: Cytotoxic Profiling of Annotated Libraries Using Quantitative High-Throughput Screening (AID 1296008; further: nearly all actives have a fitted effect of over 60% in size)). Details: Five cell lines viability, CellTiter-Glo ATP luminescence, 48-72 h; max response: hits give low values.
Procedure, shortened: (§1)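 Compounds were pin-transferred onto cells and incubated 48 or 72 hr at 37 degree Celsius, 95% humidity. CellTiter-Glo was added, plates sat 10 min at room temperature, then ATP-coupled luminescence was imaged as the viability read-out.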
On the % scale 0 is the no-effect control and ±100 the full control effect; potency means the concentration at half of the fitted maximal effect.

Compound | max response | outcome | Potency
Cc1cc2cc3c(C)cc(=O)oc3c(C)c2o1 | -8.67% | inactive | 
CN(C)[C@@H](CCOc1cccc2ccccc12)c1ccccc1 | 4.48% | inactive | 
COc1ccc2cc([C@H](C)C(=O)O)ccc2c1 | -13.6% | inactive | 
COc1cc(C(C)=O)ccc1OCCCN1CCC(c2noc3cc(F)ccc23)CC1 |  | inactive | 
Cc1ccc(C)c(OCCCC(C)(C)C(=O)O)c1 | 3.97% | inactive | 
CCC[C@@H]1C[C@@H](C(=O)N[C@@H]([C@H]2O[C@H](SC)[C@H](O)[C@@H](O)[C@H]2O)[C@@H](C)O)N(C)C1 | -11.9% and -14% |  | 
Clc1ccc(C(Cn2ccnc2)OCc2ccc(Sc3ccccc3)cc2)c(Cl)c1 (configuration not stated) |  | inactive | 
CS(=O)(=O)OCCCCOS(C)(=O)=O | -18.7% | inactive | 
CC(=O)NC[C@H]1CN(c2ccc(N3CCOCC3)c(F)c2)C(=O)O1 | -2.3% | inactive | 
CC1=C(C)C(=O)C(C(CCCCCC(=O)O)c2ccccc2)=C(C)C1=O (configuration not stated) | -5.06% | inactive | 
COc1cc2nc(N3CCN(C(=O)C4CCCO4)CC3)nc(N)c2cc1OC (configuration not stated) | 3.43% and -0.464% |  | 
CCC1=C(C)CN(C(=O)NCCc2ccc(S(=O)(=O)NC(=O)NC3CCC(C)CC3)cc2)C1=O (configuration not stated) |  | inactive | 
Clc1ccc(C(Cn2ccnc2)OCc2c(Cl)cccc2Cl)c(Cl)c1 (configuration not stated) | 1.49% | inactive | 
O=C(O)CCNC(=O)c1ccc(N=Nc2ccc(O)c(C(=O)O)c2)cc1 | -13.4% | inactive | 
Cc1nc(-c2ccc(OCC(C)C)c(C#N)c2)sc1C(=O)O | 0.712% | inactive | 
Cc1c(C(=O)NN2CCCCC2)nn(-c2ccc(Cl)cc2Cl)c1-c1ccc(Cl)cc1 |  | inactive | 
Cn1c(NCCN(CCO)CCCc2ccc([N+](=O)[O-])cc2)cc(=O)n(C)c1=O | 0.714% | inactive | 
CCN(CCO)CCCC(C)Nc1ccnc2cc(Cl)ccc12 (configuration not stated) | -3.55% and -14.9% | inactive | 
CN(C)C(=O)COC(=O)Cc1ccc(OC(=O)c2ccc(N=C(N)N)cc2)cc1 | 3.28% | inactive | 

Compound | max response | outcome | Potency
CC(=O)Nc1ccc(O)cc1 | -8.57% | inactive | 
COC1=C(OC)C(=O)C(CCCCCCCCCCO)=C(C)C1=O | -8.33% | inactive | 
COC(=O)[C@H](Cc1ccccc1)NC(=O)[C@@H](N)CC(=O)O (H-Asp-Phe-OMe) | 0.0507% and -16.9% |  | 
CC1(C)CCC(C)(C)c2cc(NC(=O)c3ccc(C(=O)O)cc3)ccc21 | -6.69% | inactive | 
COC(=O)C1=C(C)NC(C)=C(C(=O)OCCCN2CCC(c3ccccc3)(c3ccccc3)CC2)C1c1cccc([N+](=O)[O-])c1 (configuration not stated) |  | inactive | 
O=C(NCC1CCCCN1)c1cc(OCC(F)(F)F)ccc1OCC(F)(F)F (configuration not stated) | -9.94% and -10.2% |  | 
O=C(NC(Cc1cc(=O)[nH]c2ccccc12)C(=O)O)c1ccc(Cl)cc1 (configuration not stated) | -8.32% | inactive | 
CCN(CC)C(=S)SSC(=S)N(CC)CC |  |  | 11.1 µM (active)
CN(c1nccc(=O)[nH]1)C1CCN(c2nc3ccccc3n2Cc2ccc(F)cc2)CC1 | 0.328% | inactive | 
Cc1cc2c(s1)Nc1ccccc1N=C2N1CCN(C)CC1 | -13.9% | inactive | 
CC1=C(C(=O)O)N2C(=O)[C@@H](NC(=O)[C@H](N)C3=CCC=CC3)[C@H]2SC1 |  | inactive | 
Cc1cc(=O)oc2cc(O)ccc12 | 1.05% and -3.2% |  | 
CN(C)c1ccc(O)c2c1C[C@H]1C[C@H]3[C@H](N(C)C)C(=O)C(C(N)=O)=C(O)[C@@]3(O)C(=O)C1=C2O |  | inactive | 
Cc1cccc(CN2CCN(C(c3ccccc3)c3ccc(Cl)cc3)CC2)c1 (configuration not stated) |  | inactive | 
Cc1ncc([N+](=O)[O-])n1CC(C)O (configuration not stated) | -8.77% | inactive | 
CNC[C@H](O)c1ccc(O)c(O)c1 | -1.14% and -13.4% |  | 
Clc1ccc(C(Cn2ccnc2)OCc2ccsc2Cl)c(Cl)c1 (configuration not stated) | -18.6% and -23.1% |  | 
COC(=O)N[C@H](C(=O)N[C@@H](Cc1ccccc1)[C@@H](O)CN(Cc1ccc(-c2ccccn2)cc1)NC(=O)[C@@H](NC(=O)OC)C(C)(C)C)C(C)(C)C | -5.76% | inactive | 

Each molecule was assayed on KB-3-1 in the same assay as above. Details: Five cell lines viability, CellTiter-Glo ATP luminescence, 48-72 h; max response: hits give low values.
Procedure, shortened: as §1

Compound | max response | outcome | Potency
COc1ccc2cc([C@H](C)C(=O)O)ccc2c1 | 11.2% and 5.36% and -1.1% |  | 
COc1cc(C(C)=O)ccc1OCCCN1CCC(c2noc3cc(F)ccc23)CC1 |  | inactive | 
Cc1ccc(C)c(OCCCC(C)(C)C(=O)O)c1 | 8.09% and 8.97% |  | 
CCC[C@@H]1C[C@@H](C(=O)N[C@@H]([C@H]2O[C@H](SC)[C@H](O)[C@@H](O)[C@H]2O)[C@@H](C)O)N(C)C1 | -5.54% |  | 
Clc1ccc(C(Cn2ccnc2)OCc2ccc(Sc3ccccc3)cc2)c(Cl)c1 (configuration not stated) | -18.4% |  | 
CS(=O)(=O)OCCCCOS(C)(=O)=O | 2.33% and 4.33% |  | 
CC(=O)NC[C@H]1CN(c2ccc(N3CCOCC3)c(F)c2)C(=O)O1 | -15.9% and -9.99% and -3.52% |  | 
CC1=C(C)C(=O)C(C(CCCCCC(=O)O)c2ccccc2)=C(C)C1=O (configuration not stated) | 6.39% |  | 
COc1cc2nc(N3CCN(C(=O)C4CCCO4)CC3)nc(N)c2cc1OC (configuration not stated) | -10.1% and 5.78% |  | 
CCC1=C(C)CN(C(=O)NCCc2ccc(S(=O)(=O)NC(=O)NC3CCC(C)CC3)cc2)C1=O (configuration not stated) | -10.1% and -9.63% |  | 
Clc1ccc(C(Cn2ccnc2)OCc2c(Cl)cccc2Cl)c(Cl)c1 (configuration not stated) | -15.6% and -6.5% and -4.2% |  | 
Cc1nc(-c2ccc(OCC(C)C)c(C#N)c2)sc1C(=O)O | 3.2% |  | 
Cc1c(C(=O)NN2CCCCC2)nn(-c2ccc(Cl)cc2Cl)c1-c1ccc(Cl)cc1 | -25.1% |  | 
Cn1c(NCCN(CCO)CCCc2ccc([N+](=O)[O-])cc2)cc(=O)n(C)c1=O | 3.71% and -8.99% |  | 
CCN(CCO)CCCC(C)Nc1ccnc2cc(Cl)ccc12 (configuration not stated) | -5.86% and 9.19% and -2.52% |  | 
CN(C)C(=O)COC(=O)Cc1ccc(OC(=O)c2ccc(N=C(N)N)cc2)cc1 | 4.33% and 2.16% |  | 

Compound | max response | outcome | Potency
COC1=C(OC)C(=O)C(CCCCCCCCCCO)=C(C)C1=O | -4.5% and -1.13% |  | 
CC1(C)CCC(C)(C)c2cc(NC(=O)c3ccc(C(=O)O)cc3)ccc21 | 33.6% |  | 
COC(=O)C1=C(C)NC(C)=C(C(=O)OCCCN2CCC(c3ccccc3)(c3ccccc3)CC2)C1c1cccc([N+](=O)[O-])c1 (configuration not stated) | 0.505% |  | 
O=C(NCC1CCCCN1)c1cc(OCC(F)(F)F)ccc1OCC(F)(F)F (configuration not stated) | 3.67% |  | 
CCCS(=O)c1ccc2nc(NC(=O)OC)[nH]c2c1 (configuration not stated) |  |  | 20.6 µM (active)
O=C(NC(Cc1cc(=O)[nH]c2ccccc12)C(=O)O)c1ccc(Cl)cc1 (configuration not stated) | 9.29% | inactive | 
CN(c1nccc(=O)[nH]1)C1CCN(c2nc3ccccc3n2Cc2ccc(F)cc2)CC1 | 1.53% | inactive | 
Cc1cc2c(s1)Nc1ccccc1N=C2N1CCN(C)CC1 | 7.18% and 6.8% | inactive | 
Cc1cc(=O)oc2cc(O)ccc12 | 2.35% and 1.97% |  | 
CN(C)c1ccc(O)c2c1C[C@H]1C[C@H]3[C@H](N(C)C)C(=O)C(C(N)=O)=C(O)[C@@]3(O)C(=O)C1=C2O | 5.11% and -5.52% and -6.53% |  | 
Cc1cccc(CN2CCN(C(c3ccccc3)c3ccc(Cl)cc3)CC2)c1 (configuration not stated) | 8.45% and -5.16% |  | 
Cc1ncc([N+](=O)[O-])n1CC(C)O (configuration not stated) | 2.22% and 6.66% |  | 
CNC[C@H](O)c1ccc(O)c(O)c1 | 2.62% |  | 
Clc1ccc(C(Cn2ccnc2)OCc2ccsc2Cl)c(Cl)c1 (configuration not stated) | -26.3% and -17.4% |  | 
COC(=O)N[C@H](C(=O)N[C@@H](Cc1ccccc1)[C@@H](O)CN(Cc1ccc(-c2ccccn2)cc1)NC(=O)[C@@H](NC(=O)OC)C(C)(C)C)C(C)(C)C | 5.51% and -5.77% |  | 
